# ChEMBL document CHEMBL3988442, “University of Dundee, Small-Polar-MMV Screening Library” (2021)
# Among all 66,000 compounds or so, about 960 (1.5%) showed an effect of 50% or more. The sample as a whole holds a higher share of strong results than the screen did.
# Tested on: Trypanosoma brucei
# Assay: Trypanosoma brucei 72 hour study
# Format: functional, organism-based
# Parameters: scale not given: in the data most compounds retested in dose-response had high values
smiles,measurement,setting,value
N#CC1(C(=O)N2C[C@H]3CC[C@@H]2CN(Cc2cscn2)C3)CCOCC1,Percent Effect,"30 µM, 30.03 µM",-52.3%
Cc1nn(C)c(C)c1C1CCCN1CC(=O)Nc1nccs1 (stereo not drawn),Percent Effect,"30.3 µM, […]",-4.403%
CNC(=O)[C@@H]1C[C@H]2CN(Cc3csc(C)n3)C[C@H]2N1C(C)C.O=C(O)C(F)(F)F.O=C(O)C(F)(F)F,Percent Effect,"30.3 µM, […]",4.031%
Cc1nc(C(=O)N2CCN(c3ccc(Cl)c(Cl)c3)CC2)cs1,Percent Effect,"30.3 µM, […]",12.74%
Cc1nccc([C@H]2C[C@@H]3CCN(S(=O)(=O)C4CC4)C[C@H]3O2)n1,Percent Effect,"30.3 µM, […]",-36.22%
Cc1nccc([C@@H]2C[C@@H]3CCN(S(C)(=O)=O)C[C@H]3O2)n1,Percent Effect,"30 µM, 30.03 µM",53.53%
Cc1nccc([C@H]2C[C@@H]3CCN(S(C)(=O)=O)C[C@H]3O2)n1,Percent Effect,"30.3 µM, […]",-74.86%
CCNC(=O)Nc1ccc(N2CCC(OC)CC2)c(C(F)(F)F)c1,Percent Effect,"30 µM, 30.03 µM",-0.4307%
COc1ccc(CN2CCc3[nH]nc(C(=O)N(C)C)c3C2)cc1.O=C(O)C(F)(F)F,Percent Effect,"30.3 µM, […]",4.36%
COc1ccc(F)c(CN(CCCn2ccnc2)Cc2ccc(C)s2)c1.O=C(O)CC(O)(CC(=O)O)C(=O)O,Percent Effect,"30.3 µM, […]",-24.6%
CN(CC(=O)NC(Cc1ccsc1)c1cccnc1)Cc1cccnc1.Cl (stereo not drawn),Percent Effect,"30.3 µM, […]",-0.9311%
CN(Cc1nnc(C2CC2)o1)C(c1ccc(F)cc1)c1cccnc1 (stereo not drawn),Percent Effect,"30 µM, 30.03 µM",-93.52%
CC(C)c1nnc(CN(C)C(c2ccc(F)cc2)c2cccnc2)o1 (stereo not drawn),Percent Effect,"30 µM, 30.03 µM",-53.44%
CC(C)c1noc(CN(C)C(c2ccc(F)cc2)c2cccnc2)n1 (stereo not drawn),Percent Effect,"30 µM, 30.03 µM",70.75%
Cc1noc(CS(=O)(=O)c2cc(F)ccc2F)n1,Percent Effect,"30.3 µM, […]",-4.369%
Cc1noc(NCc2cc(F)ccc2F)n1,Percent Effect,"30.3 µM, […]",50.55%
Cc1nnc(NCc2ccc(F)cc2)o1,Percent Effect,"30 µM, 30.03 µM",-52.4%
COCc1cc(NCc2cc(F)ccc2F)n2nccc2n1,Percent Effect,"30 µM, 30.03 µM",-36.1%
CC(C)(C)c1nnc(NCc2ccc(F)cc2)o1,Percent Effect,"30 µM, 30.03 µM",-100%
Cc1noc(NCc2cn(C)nc2-c2ccncc2)n1,Percent Effect,"30 µM, 30.03 µM",-13.42%
Cc1noc(NCc2ccc(F)cc2F)n1,Percent Effect,"30.3 µM, […]",72.2%
Cc1noc(NCc2cn(C)nc2-c2cccnc2)n1,Percent Effect,"30 µM, 30.03 µM",-14.18%
Cc1noc(NCc2ccc(F)cc2)n1,Percent Effect,"30.3 µM, […]",55.37%
Cc1occc1C(=O)N1CCc2c(CNS(C)(=O)=O)cncc2C1.Cl,Percent Effect,"30.3 µM, […]",-7.203%
CN(C)C[C@]12COC[C@H]1CN(C(=O)Cc1ccc3c(c1)OCO3)C2.O=C(O)C(F)(F)F,Percent Effect,"30 µM, 30.03 µM",24.04%
Cn1ncc2c(NC3CCSC3)nc(-c3ccncc3)nc21 (stereo not drawn),Percent Effect,"30.3 µM, […]",38.84%
CC(=O)N1CCN(Cc2cccs2)CC2(CC(=O)N(C)C2)C1.O=C(O)C(F)(F)F (stereo not drawn),Percent Effect,"30.3 µM, […]",-45.81%
CN1CC(=O)N(c2ccsc2)CC12CCN(C(=O)c1cccn1C)C2.O=C(O)C(F)(F)F (stereo not drawn),Percent Effect,"30 µM, 30.03 µM",-33.31%
Cc1noc([C@@H]2CCO[C@@H]3CCN(Cc4ccc(C)s4)C[C@@H]32)n1.O=C(O)C(F)(F)F,Percent Effect,"30 µM, 30.03 µM",1.711%
O=C(O)C(F)(F)F.O=C(O)c1c(-c2cncnc2)ncc2c1CCN(CC1CCOC1)C2 (stereo not drawn),Percent Effect,"30.3 µM, […]",-18.52%
CCn1ncc2c1C(COCC1CC1)CN(c1ccncn1)C2.O=C(O)C(F)(F)F.O=C(O)C(F)(F)F (stereo not drawn),Percent Effect,"30 µM, 30.03 µM",-5.077%
O=C1CCCN1C(CNS(=O)(=O)C1CC1)Cc1cccc(F)c1 (stereo not drawn),Percent Effect,"30 µM, 30.03 µM",7.214%
COCCN1CCCC(c2nc(C)n3c(C)c(C)sc23)C1 (stereo not drawn),Percent Effect,"30.3 µM, […]",-27.06%
Cc1sc2c(C3CCCN(S(C)(=O)=O)C3)nc(C)n2c1C (stereo not drawn),Percent Effect,"30.3 µM, […]",73.25%
Cc1sc2c(C3CCCN(C(C)C)C3)nc(C)n2c1C (stereo not drawn),Percent Effect,"30.3 µM, […]",-21.43%
O=C(O)C(F)(F)F.c1cncc(CN2Cc3nccn3CC(Cn3cncn3)C2)c1 (stereo not drawn),Percent Effect,"30 µM, 30.03 µM",-73.02%
COc1ccc(C2(CNC(C)c3nnc(C)o3)CCCCC2)cc1 (stereo not drawn),Percent Effect,"30.3 µM, […]",100.1%
Cc1nnc(C(C)NCC2(c3ccc(Cl)cc3)CCCC2)o1 (stereo not drawn),Percent Effect,"30.3 µM, […]",-10.5%
COc1cccc(C2(CNC(C)c3nnc(C)o3)CCCC2)c1 (stereo not drawn),Percent Effect,"30.3 µM, […]",-15.21%
Cc1nnc(C(C)NCC2(c3ccc(Cl)cc3)CCOCC2)o1 (stereo not drawn),Percent Effect,"30.3 µM, […]",-12.99%
Cc1nnc(C(C)NCC2(c3ccc(F)cc3)CCCCC2)o1 (stereo not drawn),Percent Effect,"30.3 µM, […]",9.19%
Cc1cccc(C2(CNC(C)c3nnc(C)o3)CCCC2)c1 (stereo not drawn),Percent Effect,"30.3 µM, […]",99.4%
Cc1nccc(CNC(=O)NC(c2ncc(C)s2)C2CC2)n1 (stereo not drawn),Percent Effect,"30 µM, 30.03 µM",-69.67%
CN(C)CCOCc1nnc2n1CCN(Cc1ccco1)CC2.O=C(O)C(F)(F)F.O=C(O)C(F)(F)F,Percent Effect,"30.3 µM, […]",-5.145%
CCC1=N[C@@]2(CC[C@@H]3CN(Cc4ccc(C)cc4)C[C@@H]32)C(=O)N1C.O=C(O)C(F)(F)F,Percent Effect,"30.3 µM, […]",-61.95%
O=C(O)C(F)(F)F.O=C1CC2(CCCCN2C(=O)c2ccncc2)CN1CC1CC1 (stereo not drawn),Percent Effect,"30.3 µM, […]",-11.8%
O=C(CCn1cncn1)N1CCCC1c1noc(C2CC2)n1 (stereo not drawn),Percent Effect,10 µM,-39.57%
COCCN1CCC2(CC1)CC(NC(=O)C1CC1)c1ccccc1O2.O=C(O)C(F)(F)F (stereo not drawn),Percent Effect,"30.3 µM, […]",-14.66%
